Molecules are shown by their SMILES. Inconclusive results are not listed. Activity calls are given as the source filed them. Rule for the calls: active = hit-call score of the fitted dose curve at least 0.9, where 1 is the maximum; inconclusive = response in the unintended direction; inactive = score below 0.9.

Chain of Glucocorticoid receptor (Homo sapiens) (P04150 whole entry, looked up): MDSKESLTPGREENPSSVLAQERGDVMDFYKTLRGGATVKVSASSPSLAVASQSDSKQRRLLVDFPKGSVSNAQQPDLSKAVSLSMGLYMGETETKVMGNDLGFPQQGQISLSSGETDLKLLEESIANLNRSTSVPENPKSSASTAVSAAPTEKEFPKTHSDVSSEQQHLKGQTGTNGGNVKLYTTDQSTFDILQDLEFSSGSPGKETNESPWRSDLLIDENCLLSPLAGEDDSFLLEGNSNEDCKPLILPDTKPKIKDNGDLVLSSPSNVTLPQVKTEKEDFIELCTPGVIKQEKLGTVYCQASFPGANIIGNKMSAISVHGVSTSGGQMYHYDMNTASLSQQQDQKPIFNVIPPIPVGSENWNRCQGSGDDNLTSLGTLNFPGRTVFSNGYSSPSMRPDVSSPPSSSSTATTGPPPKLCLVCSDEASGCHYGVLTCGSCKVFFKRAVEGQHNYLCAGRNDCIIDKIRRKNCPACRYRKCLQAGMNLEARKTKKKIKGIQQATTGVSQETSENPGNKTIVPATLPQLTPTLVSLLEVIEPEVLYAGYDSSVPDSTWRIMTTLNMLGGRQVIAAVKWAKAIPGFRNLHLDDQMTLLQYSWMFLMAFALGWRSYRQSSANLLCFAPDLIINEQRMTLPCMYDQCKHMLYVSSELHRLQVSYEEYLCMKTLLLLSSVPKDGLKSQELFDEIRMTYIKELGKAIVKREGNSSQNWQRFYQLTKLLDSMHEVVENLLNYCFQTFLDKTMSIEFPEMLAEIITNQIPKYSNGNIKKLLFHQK

The target in this experiment is Glucocorticoid receptor (Homo sapiens) (UniProt P04150). The experiment is described as follows: ATG_GR_TRANS: Attagene TRANS-FACTORIAL HepG2 Assay for human Glucocorticoid Receptor (GR) (AID 2282978).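 Note: activators score as hits since higher reporter transcript over DMSO is fitted.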 The conditions noted are these: HepG2 Attagene TRANS GR reporter, mRNA transcription. In outline:
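After 24 h incubation with test chemical, transfected HepG2 cells were lysed for RNA; reporter cDNA was amplified, FAM-labelled, HpaI-digested and sized on a capillary analyser. Signal gain relative to DMSO was scored.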
Regarding `Cc1occc1C(=O)Nc1ccc(C(=O)N2CCC(F)(F)/C(=C\C(=O)N3CCC(N4CCCCC4)CC3)c3ccccc32)cc1`, the outcome was inactive. Same read-out and setting: the result for `O=c1c(-c2ccc(O)cc2)coc2cc(O)cc(O)c12` reads “inactive”; that for `O=C(O)c1ccccc1-n1cc(C(=O)O)c(=O)c2cc(Nc3c(F)cc(F)cc3Cl)c(Cl)cc21`, “inactive”; that for `Cc1cc(F)ccc1-c1cc(N2CC[C@@H](O)[C@H]2CO)ncc1N(C)C(=O)C(C)(C)c1cc(C(F)(F)F)cc(C(F)(F)F)c1`, “inactive”.

In the case of `CCCCOC(=O)c1ccc(O)cc1`, the outcome was inactive. Same read-out and setting: the result for `O=C(O)Cc1cc(I)c(Oc2ccc(O)c(I)c2)c(I)c1` reads “inactive”. For `CC[C@@H]1C[C@H](N(Cc2cc(C(F)(F)F)cc(C(F)(F)F)c2)C(C)=O)c2cc(C(F)(F)F)ccc2N1C(=O)OC(C)C`, the AC50 was 100 µM (active). For the compound `Cc1oc2c(NC(=O)c3c(Cl)cccc3Cl)cccc2c1C(C)(C)O`, the call was inactive. `CC(=O)N1CCN(c2ccc(OC[C@H]3CO[C@](Cn4ccnc4)(c4ccc(Cl)cc4Cl)O3)cc2)CC1`: the call was inactive.

As for `CCCCCCCCOC(=O)c1cc(O)c(O)c(O)c1`, the compound was called inactive. Regarding `Cc1cn([C@H]2C[C@H](N=[N+]=[N-])[C@@H](CO)O2)c(=O)[nH]c1=O`, the outcome was inactive. Still for that read-out and setting: the result for `CN(C)C(=O)C1(N2CCCCC2)CCN(CC[C@@]2(c3ccc(Cl)c(Cl)c3)CN(C(=O)c3ccccc3)CCO2)CC1` reads “inactive”. For the compound `O=C1O[C@H]([C@@H](O)CO)C(O)=C1O`, the compound was called inactive. In the case of `Oc1ccc2ccccc2c1`, the outcome was inactive. Same read-out and setting: the same measure for `O=C(Nc1ccc(Cl)cc1)Nc1ccc(Cl)c(Cl)c1`: “inactive”; for `O=CCCCC=O`: “inactive”.

What is called AC50 is the concentration at which the activity in the assay is half-maximal.

Source of the values: PubChem BioAssay (EPA / NIEHS).
